Test results reported in PubChem BioAssay AID1578 (Sanford-Burnham Center for Chemical Genomics, 2009).
The campaign covered roughly 290,000 compounds. About 3,000 (1%) were called active. Cut-off read from the data, not from the text of the source: active = inhibition mostly above about 36% (no sharp cut-off); inactive = mostly below about 34%. The full list was thinned out, with actives kept by preference.

test: inhibition of NOD1-driven NF-kB reporter – cell-based, luminescence, uHTS, primary screen (AID 1578); settings: NOD1-driven NF-kB luciferase reporter cells, at 4 µM, stronger effect = higher value;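 note: HEK-293T reporter cells stimulated with the NOD1 agonist gamma-tri-DAP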

Structure (SMILES) | inhibition
CCCC(=O)NC(=S)Nc1cccc(Cl)c1N1CCCCC1 | -26.4% (inactive)
CN(C)S(=O)(=O)c1cccc(NC(=S)N/N=C/c2ccc(O)c(O)c2O)c1 | 56.3% (active)
Cc1cccc(Cn2nnc3c2C(=O)c2ccccc2C3=O)c1 | 68.5% (active)
CC(=O)n1c2ccccc2c2ccccc21 | 11.7% (inactive)
Cc1cc(NC(=O)c2ccccc2)n(-c2nc3ccccc3[nH]2)n1 | -15% (inactive)
O=C(CC1C(=O)NCCN1Cc1ccc(-c2ccccc2)cc1)NCCCn1cccn1 (stereo not given) | -27.9% (inactive)
Cc1cccc(NC(=O)NCC2CCN(c3ccc(S(=O)(=O)N4CCOCC4)cc3)CC2)c1 | -10.9% (inactive)
O=C(NCC1CCCO1)c1ccc(Oc2ccc([N+](=O)[O-])cc2Cl)cc1 (stereo not given) | 13.6% (inactive)
CCCCCCCSc1nnc(N)s1 | 5.6% (inactive)
CCOC(=O)c1[nH]cnc1C(=O)Nc1cccc(OC)c1 | -3.5% (inactive)
CCN(CC)c1ccc(NC(=O)CN2C(=O)CC(C)(C)S(=O)(=O)c3ccccc32)c(C)c1 | -6.7% (inactive)
COc1ccc(OC)c(C2=NS(=O)(=O)N(C)C(C(=O)N3CCC4(CC3)OCCO4)=C2)c1 | -6.5% (inactive)
COc1cc(CCNC(=O)c2ccccc2NC(=O)C2=C(C)OCCS2)cc(OC)c1OC | 17.9% (inactive)
CCOc1ccc(OCc2cccc(C(=O)N(CC)CC)c2)cc1 | -59.7% (inactive)
CN1C(CC(=O)Nc2ccc(Cl)cc2Cl)c2ccccc2CC1(C)C (stereo not given) | 2.4% (inactive)
C=CCN=C1NN=C(c2cc(C)n(CC=C)c2C)CS1 | 85.5% (active)
O=C(CSC(=S)N1CCCCC1)Nc1nc(-c2ccccc2)c(-c2ccccc2)o1 | 9.9% (inactive)
COc1ccc(Cn2c(C)c(C)c(C#N)c2NC(=O)Nc2ccc(F)cc2)cc1 | -50% (inactive)
COC(=O)c1cc2sc(Cl)cc2n1CC(=O)Nc1cccc(SC)c1 | 1.3% (inactive)
COc1cc(OC)cc(C(=O)OCCCOC(=O)c2cc(OC)cc(OC)c2)c1 | -7.2% (inactive)
CCCN1C=CC(=C2C(=O)c3ccccc3C2=O)C=C1 | 97.9% (inactive)
CC1CN(C(=O)COC(=O)c2cc(Cl)ccc2[N+](=O)[O-])CC(C)O1 (stereo not given) | -25.3% (inactive)
Cc1ccc(S(=O)(=O)N2CCN(C(=O)c3sccc3-c3ccccc3)CC2)cc1 | -24.8% (inactive)
Cc1cc(NC(=O)CSc2cn(CCNC(=O)c3ccccc3)c3ccccc23)no1 | 11.3% (inactive)

Structure (SMILES) | inhibition
CN1c2ccsc2/C(=N/Nc2ccc(F)cc2)CS1(=O)=O | -1.7% (inactive)
CN1Cc2c(N3CCOCC3)nc3sc(C#N)c(N)c3c2CC1(C)C | -1.3% (inactive)
Cc1cnc(C(=O)Nc2ccc(N3CCOCC3)cc2)cn1 | -18.5% (inactive)
CCOC(=O)c1c2c3c(cccc3[nH]c1=O)C(=O)c1ccccc1-2 | -40.2% (inactive)
COc1cc(/C=C2/SC(=S)N(CC(=O)NC(C)(C)C)C2=O)cc(OC)c1OC | 2.3% (inactive)
CC(C)C[C@H](NC(=O)N1CCn2c1nc1ccccc12)C(=O)N[C@@H](C(=O)O)c1ccccc1 | -6% (inactive)
CC(=O)NC(C)c1ccc(Cl)c(Cl)c1 (stereo not given) | -19.4% (inactive)
COc1ccc(OC)c(S(=O)(=O)N2CCN3CCCC3C2)c1 (stereo not given) | -16.6% (inactive)
O=C(/C=C/c1cccc(O)c1)c1cccnc1 | -20.2% (inactive)
COc1ccc(NC(=O)C2=C(C)NC(=S)NC2c2ccc(O)c(OC)c2)cc1 (stereo not given) | -36.2% (inactive)
Cc1[nH]n(-c2ccccc2)c(=O)c1/C=N/N1C(=O)c2cccc3cccc(c23)C1=O | -49.6% (inactive)
Cn1c(SCC(=O)NC2CCCCC2)nnc1-c1cccc(N)c1 | 46.1% (active)
COc1cccc(CNc2ncn[nH]2)c1OCc1ccc(F)cc1 | -21.2% (inactive)
CCCCN1C=CC(=C2C(=O)c3ccccc3C2=O)C=C1 | 95.3% (active)
O=C(c1ccc(Cl)c(S(=O)(=O)N2CCCCC2)c1)N1CCCCC1 | -30.5% (inactive)
Cc1ccc(S(=O)(=O)Nc2ccccc2-c2ccccc2)cc1 | 18.4% (inactive)
Cc1c(C)[n+](=O)c2c(n1[O-])C(Br)CCC2Br (stereo not given) | -7.3% (inactive)
Cc1[nH]c2ccccc2c1C(=O)C(=O)NCc1cccs1 | -20.5% (inactive)
O=C(Nc1ccon1)c1ccc(S(=O)(=O)N2CCOCC2)cc1 | -5.1% (inactive)
Cc1cc(C2=NNC(=NC3CC3)SC2)c(C)n1-c1ccccc1F | 96.7% (active)
Cc1ccsc1/C=N/N=C/c1sccc1C | 76.7% (active)
CCOc1ccc(NC(=O)c2cnsn2)cc1 | -6.3% (inactive)
Cc1ccc(-c2nn(CC(=O)NCc3cc(-c4nn(C)c(=O)c5ccccc45)ccc3C)c(=O)c3ccccc23)cc1 | 93.8% (active)
Cc1cccc(-n2c(C)cc(C(=O)NC3CCCCC3)c2C)c1 | -17.7% (inactive)

Structure (SMILES) | inhibition
CCSC1=C(C#N)C(=O)n2c1cc1c2CCCC1 | 67% (active)
Cc1cccc(Nc2nc(N)nc(CN3CCN(C)CC3)n2)c1 | -6.7% (inactive)
O=C(Cc1ccc(-c2ccccc2)cc1)NNC(=S)NCc1ccco1 | 41.4% (active)
COC(=O)c1c(NC(=O)C(C)C)sc(C(=O)N2CCOCC2)c1C | 5.6% (inactive)
Cc1cccc(C)c1Nc1nnc(SCc2nc3ccccc3s2)s1 | -39.5% (inactive)
CCOc1ccc2nc(NC(=O)CSc3nc4cccnc4n3C)sc2c1 | -1% (inactive)
CN(C)C=NC(=O)c1cc(C(=O)c2ccc(Cl)cc2Cl)c[nH]1 | 59.7% (active)
O=C(NNS(=O)(=O)c1ccccc1)c1ccc(F)cc1 | -11.4% (inactive)
CCOc1ccc(C(=O)CCN2CCCCCC2)cc1 | 70.2% (active)
Cc1c(OCC(=O)NCCCn2ccnc2)ccc2c3c(c(=O)oc12)CCC3 | -17.1% (inactive)
Cc1ccc(/C=N/NC(=O)CNC(=O)c2ccc(S(=O)(=O)N3CCCC3)cc2)o1 | -10.1% (inactive)
CCCCCCCCSc1nnc(/N=C/N(C)C)s1 | -11.4% (inactive)
O=C(c1ccc(S(=O)(=O)Cc2cc(F)ccc2F)c([N+](=O)[O-])c1)N1CCCC1 | 5% (inactive)
CCCCc1nc2sc3c(SCCN(C)C)ncnc3c2c2c1CCC2 | -4.1% (inactive)
COc1cc(NC(=O)Cn2ncc(Cl)c(Cl)c2=O)c(C)cc1[N+](=O)[O-] | 91.3% (active)
CS(=O)(=O)N(CC(=O)NCC1CCCO1)c1cccc([N+](=O)[O-])c1 (stereo not given) | -15% (inactive)
CCCC[C@@H]1CNC(=S)N1CCc1cccc(F)c1 | -29.2% (inactive)
Cc1nc([N+](=O)[O-])c(Br)n1CC(=O)c1ccc(Br)cc1 | 44.8% (inactive)
Cc1ccc(S(=O)(=O)Nc2ccc3nc(C)sc3c2)cc1 | 32.2% (inactive)
CCc1ccc(-n2nnnc2SCC(=O)Nc2ccc(NC(C)=O)cc2)cc1 | -3.5% (inactive)
CN1c2ccc(C=O)c3c(C=O)ccc(c23)N(C)C1(C)C | 72% (active)
Cc1ccc2nc(-c3ccc(NC(=O)c4cccnc4)cc3)oc2c1 | 58.7% (active)
Oc1ccccc1C=Nc1ccccc1-c1nc2ccccc2[nH]1 | -7.6% (inactive)
Nc1[nH]c(N=NC(=O)c2ccc(Cl)cc2)c2ccccc12 | -25.6% (inactive)

Structure (SMILES) | inhibition
O=C(Cc1ccc(Br)c2ccccc12)N/N=C/c1ccccn1 | 7.4% (inactive)
Cc1cc(C(=O)COC(=O)c2ccc(O)cc2)c(C)n1CC1COc2ccccc2O1 (stereo not given) | -9.9% (inactive)
Clc1ccccc1-c1ccc(CN2CCN(c3ccccc3)CC2)o1 | 7.9% (inactive)
CC(=O)c1cc2c(cc1NC(=O)CCC1CCCC1)OCO2 | 71.2% (active)
CCCCn1c(Cc2ccccc2)nnc1SCC(=O)Nc1cc(C)on1 | 112% (active)
COC(=O)NC(NS(=O)(=O)c1ccccc1)(C(=O)OC)C(F)(F)F (stereo not given) | -0.4% (inactive)
CCOC(=O)c1c(NC(=O)CSc2nnc(C)c(=O)[nH]2)sc2c1CCCC2 | 11.2% (inactive)
O=C(NC1CCSC1=O)c1ccccc1 (stereo not given) | 18.9% (inactive)
O=C(CC(C(=O)O)c1ccc(Cl)cc1)c1ccccc1 (stereo not given) | -13% (inactive)
Fc1ccc(COc2ccc(-c3nnco3)cc2)cc1 | -10.4% (inactive)
O=c1oc2ccccc2cc1-c1ccccc1 | -31.9% (inactive)
O=C(O)CCn1c(SCCOc2ccccc2)nc2ccccc21 | -29.9% (inactive)
Cc1c(NC(=O)C(C#N)=C2CCCCC2)c(=O)n(-c2ccccc2)n1C | -3.8% (inactive)
CC(=O)/C(C#N)=C1\NC(=O)C(Cc2ccccc2Cl)S1 (stereo not given) | 14.5% (inactive)
Cc1ccc(NC(=O)Nc2cccc(C)n2)cc1 | -12.5% (inactive)
CN(C)c1ccc(Nc2nc(N)c3ccccc3n2)cc1 | 73.8% (active)
CCN(CC)C(=O)Cn1cc(C(=O)C(=O)N2CCN(C)CC2)c2ccccc21 | -22.7% (inactive)
O=c1c2ccccc2cnn1-c1nc2ccccc2[nH]1 | 99.7% (active)
CCN(CC)c1ccc(N2C(=O)/C(=C\c3cccs3)SC2=S)cc1 | -102% (inactive)
COc1cccc2c1OC1(C)CC2/C(=C(\C)O)C(=O)N1 (stereo not given) | -20.8% (inactive)
C=CCc1ccc(O)c(-c2ccc(O)c(CC=C)c2)c1 | -6.9% (inactive)
O=C(/C=C/c1ccc([N+](=O)[O-])cc1)Nc1cccnc1 | -4.6% (inactive)
COc1cc(Br)c(CN2CCCN(C)CC2)cc1OC | -24.3% (inactive)
